According to PubChem BioAssay (NCATS):
Records with an inconclusive call do not appear. Calls of active or inactive are those of the source. Unless noted, calls follow the shape of the dose curve; as a rule, active = well fitted curve in either direction with a large enough effect (not every such curve was filed as active); inconclusive = small, poorly fitted or top-dose-only effect, or another doubt; inactive = flat fitted curve, though single readings scatter.

What was measured:
[1] = target: Lysosomal acid glucosylceramidase (Homo sapiens) (UniProt P04062); assay: Glucocerebrosidase-p2 (AID 348; in the data active = potency below about 10 µM; also: potency is read from the fitted curve at half-maximal effect); conditions: purified GBA, blue fluorogenic substrate, 40 min
Sequence of Lysosomal acid glucosylceramidase (Homo sapiens) (P04062 whole entry, looked up): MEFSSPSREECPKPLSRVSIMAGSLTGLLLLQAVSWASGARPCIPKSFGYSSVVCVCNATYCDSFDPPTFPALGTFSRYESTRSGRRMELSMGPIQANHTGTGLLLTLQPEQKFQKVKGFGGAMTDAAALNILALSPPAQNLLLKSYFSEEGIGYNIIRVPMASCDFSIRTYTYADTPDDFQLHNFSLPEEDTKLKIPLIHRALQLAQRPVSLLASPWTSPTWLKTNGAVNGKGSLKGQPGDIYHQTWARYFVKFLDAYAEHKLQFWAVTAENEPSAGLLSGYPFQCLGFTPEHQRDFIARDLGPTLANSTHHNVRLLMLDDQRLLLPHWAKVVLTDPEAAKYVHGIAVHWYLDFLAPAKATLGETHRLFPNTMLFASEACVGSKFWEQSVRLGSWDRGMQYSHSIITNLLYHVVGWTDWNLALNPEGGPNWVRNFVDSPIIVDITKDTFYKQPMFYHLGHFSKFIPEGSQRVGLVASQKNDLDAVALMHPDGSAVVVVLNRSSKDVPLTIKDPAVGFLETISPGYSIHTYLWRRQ
Procedure, shortened: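 Compounds titrated from 0.6 nM upwards against 0.2 nM enzyme in pH 5.9 citric acid/KH2PO4, taurocholate, tween-20; blue fluorogenic substrate 80 uM, 40 min room temperature, stopped and read Ex 365/Em 440 for AC50.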

[2] = AP1 Signaling Pathway (AID 357); conditions: ME-180 AP-1-bla reporter, EGF-induced, beta-lactamase ratio, 5 h; at 7.69 µM (top of the series) unless noted;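 also: ME-180 reporter cells stimulated with EGF at its EC50 level; % is scaled to controls: 0 for no effect and ±100 for the full control effect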
Procedure, shortened: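 In this screen, ME-180 cells in Opti-MEM with 0.5% dialyzed FBS received EC50 EGF and compound titrations for 5 h. AP-1 reporter beta-lactamase was detected via CCF4 ratio, giving AC50 for positive and negative modulators.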

[3] = NFAT Signaling Pathway (AID 444); conditions: Jurkat NFAT-bla M1, carbachol, beta-lactamase ratio, 5 h; at 7.69 µM (top of the series) unless noted;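 also: carbachol stimulus at about its EC50 of 1 µM final; % is scaled to controls: 0 for no effect and ±100 for the full control effect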
Procedure, shortened: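 Jurkat cells carrying an NFAT-driven β-lactamase reporter and co-transfected muscarinic M1 receptor were treated with compound plus carbachol (1 uM final, an EC50 level) for 5 h at 37 °C. CCF4 loading followed for 1 h at RT; 460/530 nm ratio gave %activity.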

[4] = Stat Signaling Pathway (AID 446); conditions: ME-180 SIE beta-lactamase reporter, IL-6 stimulated, 5 h; at 7.69 µM (top of the series) unless noted;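 also: ME-180 cervical cancer cells given 40 pM IL-6 alongside compound; SIE-controlled beta-lactamase reporter measured as 460/530 nm FRET emission ratio; % is scaled to controls: 0 for no effect and ±100 for the full control effect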
Procedure, shortened: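 ME-180 SIE-bla cells; overnight plating; cpd + IL-6 40 pM, 5 h, 37 C; LiveBLAzer 2.5 h RT; 460/530 nm emission ratio. Normalized to 300 pM IL-6 and 125 nM JAK inhibitor controls.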

[5] = target: Glucocorticoid receptor (Homo sapiens) (UniProt P04150); assay: GR-GFP Redistribution (AID 450;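 active = compounds whose dose series gives a full or clear partial fitted curve of increased nuclear translocation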; also: potency is read from the fitted curve at half-maximal effect); conditions: U2OS GR-GFP nuclear translocation, laser cytometry, 2 h
Sequence of Glucocorticoid receptor (Homo sapiens) (P04150 whole entry, looked up, the tested form may be a part): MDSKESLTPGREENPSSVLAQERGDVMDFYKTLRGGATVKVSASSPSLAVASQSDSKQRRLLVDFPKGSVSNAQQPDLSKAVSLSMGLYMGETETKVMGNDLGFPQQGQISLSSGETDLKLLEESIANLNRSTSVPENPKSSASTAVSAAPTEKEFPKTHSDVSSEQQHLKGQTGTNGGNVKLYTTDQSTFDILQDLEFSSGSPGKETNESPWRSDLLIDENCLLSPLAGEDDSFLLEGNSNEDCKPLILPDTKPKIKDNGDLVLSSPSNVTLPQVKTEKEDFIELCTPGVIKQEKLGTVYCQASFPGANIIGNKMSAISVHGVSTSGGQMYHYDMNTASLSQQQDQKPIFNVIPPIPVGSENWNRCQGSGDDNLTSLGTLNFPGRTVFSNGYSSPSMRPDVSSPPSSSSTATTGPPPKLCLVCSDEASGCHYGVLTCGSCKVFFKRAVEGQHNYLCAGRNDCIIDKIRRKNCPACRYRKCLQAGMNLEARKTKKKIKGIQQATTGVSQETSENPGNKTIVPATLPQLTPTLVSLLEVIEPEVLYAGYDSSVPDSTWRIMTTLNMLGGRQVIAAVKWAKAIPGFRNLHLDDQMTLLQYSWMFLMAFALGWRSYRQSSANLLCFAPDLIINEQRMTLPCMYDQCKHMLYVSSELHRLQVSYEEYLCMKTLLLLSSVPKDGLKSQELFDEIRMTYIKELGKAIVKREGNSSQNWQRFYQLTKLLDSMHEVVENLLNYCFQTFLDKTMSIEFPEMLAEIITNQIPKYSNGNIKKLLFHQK

[6] = target: Glucocorticoid receptor (Homo sapiens) (UniProt P04150); assay: GR-EFC Redistribution (AID 451; calls by dose curve; also: potency is read from the fitted curve at half-maximal effect); conditions: CHO-K1 GR-EFC translocation, beta-gal luminescence, 2 h
Procedure, shortened: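 CHO-K1 cells stably expressing nuclear-localized β-gal enzyme acceptor and GR fused C-terminally to the enzyme donor fragment; ligand-driven nuclear translocation restores β-gal by complementation. Compounds titrated up to 46 uM final, 2 h at 37 °C; luminescence read.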

[7] = target: Mitogen-activated protein kinase 10 (Mus musculus) (UniProt Q61831); assay: JNK3 AlphaScreen Assay (AID 530); conditions: JNK3 lysate, c-Jun phosphorylation; series mostly up to 11.4 µM;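 also: kinase came from lysate of stimulated human HepG2 cells; signal reports phosphorylation of biotinylated GST-cJun 1-79 at Ser73 with 10 µM ATP; % is scaled to controls: 0 for no effect and ±100 for the full control effect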
Procedure, shortened: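 JNK3 came from HepG2 lysates pre-activated with IL-1beta and TNF-alpha and phosphorylated biotinylated GST-cJun (1-79) at 10 uM ATP, pH 7.6, room temperature. Compounds were titrated. AlphaScreen signal used anti-phospho-cJun (Ser73) antibody.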

[8] = target: 3',5'-cyclic-AMP phosphodiesterase 4B (Homo sapiens) (UniProt Q07343); assay: qHTS Assay for Inhibitors of PDE-IV (AID 607; active = well fitted activation curve with a large enough effect in the main read-out, with a control signal flat, not every such curve was filed as active; also: % of control where 0% means no effect); conditions: HEK293 ACTOne CNG channel cells, membrane potential fluorescence; series mostly up to 22.9 µM
Sequence of 3',5'-cyclic-AMP phosphodiesterase 4B (Homo sapiens) (Q07343 whole entry, looked up): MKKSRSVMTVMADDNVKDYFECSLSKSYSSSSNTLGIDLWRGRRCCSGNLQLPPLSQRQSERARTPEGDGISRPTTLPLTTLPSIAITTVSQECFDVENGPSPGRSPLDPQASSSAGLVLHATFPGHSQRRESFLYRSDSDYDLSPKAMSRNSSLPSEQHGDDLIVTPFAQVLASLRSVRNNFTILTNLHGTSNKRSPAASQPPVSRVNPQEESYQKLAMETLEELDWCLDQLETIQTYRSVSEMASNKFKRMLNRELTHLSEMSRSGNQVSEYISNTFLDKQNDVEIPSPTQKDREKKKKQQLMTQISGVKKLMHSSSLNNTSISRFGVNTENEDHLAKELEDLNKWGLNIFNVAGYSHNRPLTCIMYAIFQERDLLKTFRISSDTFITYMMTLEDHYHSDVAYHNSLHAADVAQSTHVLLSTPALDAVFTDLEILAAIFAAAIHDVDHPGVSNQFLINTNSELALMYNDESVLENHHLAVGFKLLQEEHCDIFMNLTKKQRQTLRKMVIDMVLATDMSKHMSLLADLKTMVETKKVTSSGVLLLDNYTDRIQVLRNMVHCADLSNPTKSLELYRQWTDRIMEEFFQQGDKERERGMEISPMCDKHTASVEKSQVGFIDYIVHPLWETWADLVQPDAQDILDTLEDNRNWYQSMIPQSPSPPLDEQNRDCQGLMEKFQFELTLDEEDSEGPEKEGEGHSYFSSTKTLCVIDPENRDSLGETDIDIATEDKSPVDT
Procedure, shortened: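 ACTOne HEK293 cells carry a modified cAMP-gated CNG channel and express endogenous PDE4; plated 1000 cells/well, compounds up to 22.9 uM final. Membrane-potential dye fluorescence (ex 535/em 590) was read; parental cells received 10 uM forskolin + 100 uM RO 20-1724.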

[9] = target: Cytochrome P450 2C9 (Homo sapiens) (UniProt P11712); assay: qHTS Assay for Inhibitors and Substrates of Cytochrome P450 2C9 (AID 883; active = well fitted inhibition curve with a large enough effect; also: % is scaled to controls: 0 for no effect and ±100 for the full control effect; nearly all actives have a fitted effect of over 60% in size); conditions: recombinant CYP2C9, luciferin-H luminescence, 60 min; series mostly up to 11.4 µM
Sequence of Cytochrome P450 2C9 (Homo sapiens) (P11712 whole entry, looked up): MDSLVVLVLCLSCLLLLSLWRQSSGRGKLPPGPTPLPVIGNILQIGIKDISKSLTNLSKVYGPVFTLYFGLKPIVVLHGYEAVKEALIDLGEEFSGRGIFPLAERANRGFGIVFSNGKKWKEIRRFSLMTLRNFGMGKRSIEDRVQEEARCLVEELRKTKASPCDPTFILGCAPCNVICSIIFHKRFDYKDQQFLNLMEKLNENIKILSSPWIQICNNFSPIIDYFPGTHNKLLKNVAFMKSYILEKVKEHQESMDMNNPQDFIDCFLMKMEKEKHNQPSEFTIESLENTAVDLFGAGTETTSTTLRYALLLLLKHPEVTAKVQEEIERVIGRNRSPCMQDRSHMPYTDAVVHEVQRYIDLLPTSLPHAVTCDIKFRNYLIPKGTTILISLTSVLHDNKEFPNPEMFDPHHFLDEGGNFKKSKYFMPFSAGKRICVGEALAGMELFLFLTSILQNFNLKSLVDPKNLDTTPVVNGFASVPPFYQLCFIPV
Procedure, shortened: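 CYP2C9 deoxyluciferin hydroxylation, 37C, 60 min with NADPH regeneration; 10nM enzyme, 100uM Luciferin-H (KM). Glo detection reagent stopped reaction; luminescence normalized to sulphaphenazole (57uM) full inhibition.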

[10] = target: Cytochrome P450 3A4 (Homo sapiens) (UniProt P08684); assay: qHTS Assay for Inhibitors and Substrates of Cytochrome P450 3A4 (AID 884; active = well fitted inhibition curve with a large enough effect; also: % is scaled to controls: 0 for no effect and ±100 for the full control effect; nearly all actives have a fitted effect of over 50% in size); conditions: recombinant CYP3A4, Luciferin-PPXE luminescence; series mostly up to 57.1 µM
Sequence of Cytochrome P450 3A4 (Homo sapiens) (P08684 whole entry, looked up): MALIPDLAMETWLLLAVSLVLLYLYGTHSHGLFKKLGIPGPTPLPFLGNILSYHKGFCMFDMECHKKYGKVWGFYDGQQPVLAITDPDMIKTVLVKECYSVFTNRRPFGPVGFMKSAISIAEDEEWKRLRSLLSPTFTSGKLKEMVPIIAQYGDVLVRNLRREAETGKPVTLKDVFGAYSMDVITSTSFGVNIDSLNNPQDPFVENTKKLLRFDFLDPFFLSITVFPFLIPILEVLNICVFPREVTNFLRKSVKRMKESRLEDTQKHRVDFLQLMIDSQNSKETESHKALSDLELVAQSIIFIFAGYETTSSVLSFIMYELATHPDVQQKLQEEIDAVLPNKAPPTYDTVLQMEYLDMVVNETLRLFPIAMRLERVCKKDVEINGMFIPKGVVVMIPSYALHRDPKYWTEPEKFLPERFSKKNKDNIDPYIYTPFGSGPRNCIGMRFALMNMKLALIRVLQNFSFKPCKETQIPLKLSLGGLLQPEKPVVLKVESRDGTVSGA
Procedure, shortened: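 20 nM human CYP3A4 with 25 uM Luciferin-PPXE (at KM) in 200 mM KPO4, preincubated 10 min with compound; NADPH regeneration started a 60 min RT reaction. Luciferin detected by luminescence, normalized to 57 uM ketoconazole as full inhibition.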

[11] = target: Cytochrome P450 2D6 (Homo sapiens) (UniProt P10635); assay: qHTS Assay for Inhibitors and Substrates of Cytochrome P450 2D6 (AID 891; active = well fitted inhibition curve with a large enough effect;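 also: luciferin methyl ether substrate demethylated by CYP2D6 with NADPH regeneration; % is scaled to controls: 0 for no effect and ±100 for the full control effect; nearly all actives have a fitted effect of over 60% in size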); conditions: recombinant CYP2D6, luciferin-ME EGE luminescence; series mostly up to 11.4 µM
Sequence of Cytochrome P450 2D6 (Homo sapiens) (P10635 whole entry, looked up): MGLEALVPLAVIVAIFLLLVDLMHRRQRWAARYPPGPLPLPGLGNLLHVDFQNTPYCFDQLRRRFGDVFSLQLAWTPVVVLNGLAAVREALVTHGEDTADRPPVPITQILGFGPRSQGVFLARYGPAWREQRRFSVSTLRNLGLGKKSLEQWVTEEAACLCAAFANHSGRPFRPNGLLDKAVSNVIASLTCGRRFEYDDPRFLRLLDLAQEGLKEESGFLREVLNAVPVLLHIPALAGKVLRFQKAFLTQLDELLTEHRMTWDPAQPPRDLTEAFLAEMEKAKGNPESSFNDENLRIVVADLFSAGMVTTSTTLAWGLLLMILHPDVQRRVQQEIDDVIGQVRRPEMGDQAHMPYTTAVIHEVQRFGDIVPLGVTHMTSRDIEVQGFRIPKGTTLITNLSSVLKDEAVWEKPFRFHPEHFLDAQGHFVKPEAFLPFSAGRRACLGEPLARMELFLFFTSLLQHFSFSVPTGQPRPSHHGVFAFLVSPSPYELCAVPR
Procedure, shortened: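 Human CYP2D6 (5 nM) with 30 uM Luciferin-ME EGE (at Km) in 100 mM KPO4, compound preincubated 10 min, then NADPH regeneration system for 60 min at room temperature. Luciferin read by luminescence; normalized to 1.43 uM quinidine.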

[12] = target: Cytochrome P450 2C19 (Homo sapiens) (UniProt P33261); assay: qHTS Assay for Inhibitors and Substrates of Cytochrome P450 2C19 (AID 899; active = well fitted inhibition curve with a large enough effect; also: % is scaled to controls: 0 for no effect and ±100 for the full control effect; nearly all actives have a fitted effect of over 60% in size); conditions: recombinant CYP2C19, luciferin-H EGE luminescence; series mostly up to 11.4 µM
Sequence of Cytochrome P450 2C19 (Homo sapiens) (P33261 whole entry, looked up): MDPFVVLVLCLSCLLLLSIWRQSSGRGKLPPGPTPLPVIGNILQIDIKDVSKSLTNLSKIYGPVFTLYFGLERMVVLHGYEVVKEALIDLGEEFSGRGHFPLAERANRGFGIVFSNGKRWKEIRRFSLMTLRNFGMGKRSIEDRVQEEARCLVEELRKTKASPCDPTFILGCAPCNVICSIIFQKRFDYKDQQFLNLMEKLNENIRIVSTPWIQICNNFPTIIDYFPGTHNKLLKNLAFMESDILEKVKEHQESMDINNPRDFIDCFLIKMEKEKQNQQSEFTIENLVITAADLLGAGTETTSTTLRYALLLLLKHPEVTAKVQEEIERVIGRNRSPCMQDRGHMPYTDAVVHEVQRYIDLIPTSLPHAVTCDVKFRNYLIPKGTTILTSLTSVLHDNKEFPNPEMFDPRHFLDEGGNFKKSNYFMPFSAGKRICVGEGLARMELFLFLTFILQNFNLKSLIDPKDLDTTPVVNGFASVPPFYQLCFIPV
Procedure, shortened: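 In 50mM KPO4, the reaction held 5nM enzyme and KM-level (10uM) Luciferin-H EGE; it ran 60 min at 37C after NADPH regeneration and a 10 min compound preincubation. Luminescence values were scaled to 57uM ketoconazole as complete inhibition.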

CC(C)C1=C[C@@]23CC[C@@H]4[C@](C)(CCC[C@@]4(C)C(=O)O)[C@@H]2C[C@@H]1[C@@H](C(=O)O)[C@@H]3C(=O)O
inactive: Potency [1] > 11.4 µM | activity change, negative = inhibition [2] 1.99% | activity change, negative = inhibition [3] 4.67% | activity, negative = inhibition [4] 5.23% | Potency [5] > 46 µM | Potency [6] > 9.22 µM | Potency [7] | Potency [8]

CC1(C)[C@@H](CC(=O)O)CCC[C@@H]1CC(=O)O
inactive: Potency [1] > 11.4 µM | activity change, negative = inhibition [2] 2.47% | activity change, negative = inhibition [3] 5.58% | activity, negative = inhibition [4] 1.3% | Potency [5] > 46 µM | Potency [6] > 9.22 µM | Potency [7] | Potency [8]

O=C(O)c1cccc(C[C@H](Br)C(=O)O)c1
inactive: Potency [1] > 11.4 µM | activity change, negative = inhibition [2] 3.81% | activity change, negative = inhibition [3] 14.3% | activity, negative = inhibition [4] 9.47% | Potency [5] > 46 µM | Potency [6] > 9.22 µM | Potency [7] | Potency [8]

Cc1cc2cc3c(=O)[nH]c(=O)[nH]c3nc2cc1C
inactive: Potency [1] > 11.4 µM | activity change, negative = inhibition [2] -6.37% | activity change, negative = inhibition [3] 11.7% | activity, negative = inhibition [4] -6.9% | Potency [5] > 46 µM | Potency [6] > 9.22 µM | Potency [7] | Potency [8]

NC(=O)N/N=C1\CC[C@H](O)C[C@@H]1CC(=O)O
inactive: Potency [1] > 11.4 µM | activity change, negative = inhibition [2] 11.5% | activity change, negative = inhibition [3] 5.67% | activity, negative = inhibition [4] 0.119% | Potency [5] > 46 µM | Potency [6] > 9.22 µM | Potency [7] | Potency [8]

O=C(O)CSc1n[nH]c(=O)[nH]c1=O
inactive: Potency [1] > 11.4 µM | activity change, negative = inhibition [2] 0.951% | activity change, negative = inhibition [3] 5.38% | activity, negative = inhibition [4] 13.4% | Potency [5] > 46 µM | Potency [6] > 9.22 µM | Potency [7] | Potency [8] | Potency [9] | activity change, negative = inhibition [10] -64.1% [at 11.4 µM] | Potency [11] | Potency [12]

CN(C)Cc1nsc(N(C)C)n1
inactive: Potency [1] > 11.4 µM | activity change, negative = inhibition [2] 6.96% | activity change, negative = inhibition [3] 0.0247% | activity, negative = inhibition [4] 11.1% | Potency [5] > 46 µM | Potency [6] > 9.22 µM | Potency [7] | Potency [8]

C[C@H](CCC(=O)O)[C@H]1CC[C@@H]2[C@@H]3CC[C@H]4C[C@@H](O)CC[C@@]4(C)[C@@H]3C[C@H](O)[C@@]21C
inactive: Potency [1] > 11.4 µM | activity change, negative = inhibition [2] 4.11% | activity change, negative = inhibition [3] 27.2% | activity, negative = inhibition [4] 2.1% | Potency [5] > 46 µM | Potency [6] > 9.22 µM | Potency [7] | Potency [8]
